Measured values published in PubChem BioAssay (NCI).
About 79,000 compounds went through this panel and 15% of them were active in at least one assay; those are over-represented in the sample as a whole. Calls of active or inactive are those of the source. Rule as the data show it: active = growth inhibition above about 70%; inactive = the rest.

Key:
[1] = NCI Yeast Anticancer Drug Screen. Data for the rad50 strain (AID 155);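 also: 0% = growth of vehicle-only cultures of the same strain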; conditions: S. cerevisiae rad50 strain growth inhibition; at 50.0 µM; hits give high values
Summary of the method: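 A DNA repair-deficient yeast mutant serves as the test organism; compound-induced growth inhibition is calculated against vehicle-treated cells.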

[2] = NCI Yeast Anticancer Drug Screen. Data for the mec2-1 strain (AID 157); conditions: S. cerevisiae mec2-1 strain, at 50.0 µM, hits give high values
Summary of the method: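 mec2-1 yeast strain, carrying an alteration in DNA damage repair or cell cycle control, was exposed to compounds; growth inhibition was measured relative to vehicle-treated controls.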

[3] = NCI Yeast Anticancer Drug Screen. Data for the sgs1 mgt1 strain (AID 161);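 also: 0% = growth of cultures given vehicle only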; conditions: S. cerevisiae sgs1 mgt1 strain, at 50.0 µM, hits give high values
Summary of the method: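 Percent growth inhibition was derived by comparing compound-exposed mutant yeast with vehicle-exposed cultures. The strain carries alterations in DNA damage repair.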

[4] = NCI Yeast Anticancer Drug Screen. Data for the cln2 rad14 strain (AID 165);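 also: 0% = growth equal to vehicle treated cultures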; conditions: S. cerevisiae cln2 rad14 strain, at 50.0 µM, hits give high values
Summary of the method: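 Yeast carrying cln2 and rad14 alterations (cell cycle control and DNA damage repair) were exposed to compounds. Growth inhibition was measured against vehicle-treated controls.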

[5] = NCI Yeast Anticancer Drug Screen. Data for the bub3 strain (AID 167); conditions: S. cerevisiae bub3 mutant strain, at 50.0 µM, hits give high values
Summary of the method: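 Inhibition values come from growth of compound-treated mutant yeast normalised to vehicle-treated controls.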

[6] = NCI Yeast Anticancer Drug Screen. Data for the mlh1 rad18 strain (AID 175); conditions: S. cerevisiae mlh1 rad18 strain growth inhibition; at 50.0 µM; hits give high values
Summary of the method: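 Growth inhibition of the yeast strain was measured after compound exposure and expressed relative to vehicle-treated controls. The strain carries defined defects in DNA damage repair.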

Measured: growth inhibition

CCC(SC)C(=O)N(C)c1ccccc1 (stereo unspecified)
inactive: [1] -8.5% | [2] -15.3% | [3] 1.25% | [4] -10.3% | [5] -13.1% | [6] -3%

CCOC(=O)C(c1ccccc1)C(C)c1ccccc1 (stereo unspecified)
inactive: [1] -7.5% | [2] -0.4% | [3] 1.85% | [4] 1.9% | [5] -11.3% | [6] -12.2%

CC(=O)OCCc1ccc2c(c1)OCO2
inactive: [1] -0.1% | [2] -11.8% | [3] 6.05% | [4] -30.9% | [5] -16.9% | [6] -6.15%

O=C(CN1C(=O)c2cccc3c(Br)ccc(c23)C1=O)c1ccc(Cl)cc1
inactive: [1] -14.2% | [2] -12.7% | [3] 5.85% | [4] 5% | [5] 6.8% | [6] 13.6%

CCC(C)N=Cc1ccccc1O.CCC(C)N=Cc1ccccc1O.[Cu] (stereo unspecified)
inactive: [1] 33.7% | [2] -10.3% | [3] 28.4% | [4] -44.7% | [5] 2.1% | [6] 11.2%

O=C1C(CO)=C[C@@H](O)[C@H]2O[C@@H]12
inactive: [1] 8.25% | [2] 1.5% | [3] 12.6% | [4] 6.8% | [5] 15.9% | [6] 17.4%

Cc1cccc(C(=O)O)c1[N+](=O)[O-]
inactive: [1] 10.4% | [2] 1.05% | [3] -8.25% | [4] -8.35% | [5] -14% | [6] 7.1%

O=C(O)C1C2C=CC(O2)C1C(=O)Nc1ncccn1 (stereo unspecified)
inactive: [1] -0.65% | [2] -33.9% | [3] -14.4% | [4] -23.3% | [5] -35.4% | [6] -3.6%

CC(O)CNC(=O)C(C)O (stereo unspecified)
inactive: [1] 11.8% | [2] -27.6% | [3] -25.8% | [4] -5.45% | [5] 8.25% | [6] 7.6%

CC(C)CC1=C(O)c2ccccc2C(=O)C1=O
inactive: [1] 11% | [2] -9.7% | [3] -1.45% | [4] -1.6% | [5] 10.4% | [6] -2.4%

O=C(NNc1ccccc1OCc1ccccc1)C(F)(F)F
inactive: [1] -0.25% | [2] -20.3% | [3] 0.35% | [4] 39.8% | [5] 27% | [6] 11.2%

O=C(CCc1ccccc1C(=O)O)c1ccccc1O
inactive: [1] 0.7% | [2] -9.55% | [3] -3.35% | [4] 17.2% | [5] 5.5% | [6] -7.6%

Nc1nc(N)c(N=Nc2cc(Cl)cc(Cl)c2)c(=O)[nH]1
inactive: [1] 24.2% | [2] 9.3% | [3] -12.3% | [4] -1.1% | [5] 3.15% | [6] 8.8%

O=C1C=CC(=O)c2c1ccc1c3ccccc3n(CCCCCn3c4ccccc4c4ccc5c(c43)C(=O)C=CC5=O)c21
inactive: [1] -20.8% | [2] -9.85% | [3] -18.2% | [4] 0.8% | [5] -28.4% | [6] -19%

Cc1cc2c(=O)cc(-c3ccccc3)oc2c(C(N)=O)c1C
inactive: [1] 15.3% | [2] 19.9% | [3] 27.5% | [4] -2.95% | [5] 14.8% | [6] 1.55%

C/C=C/Sc1ccccc1C(=O)O
inactive: [1] -14.3% | [2] -19.4% | [3] -9.55% | [4] -18.9% | [5] -22.6% | [6] -34%

Oc1ccc(Cl)cc1/C=N\N=C\c1cc(Cl)ccc1O
inactive: [1] -50.3% | [2] -1.1% | [3] 5.75% | [4] -36.1% | [5] 3.15% | [6] 8.85%

O=C1CN(c2ccccc2)CC(=O)N2C(c3ccccc3)CCCN12 (stereo unspecified)
inactive: [1] 22.3% | [2] 1.65% | [3] -6.05% | [4] 26.2% | [5] 24.4% | [6] 3.35%

O=C1CCC(N2C(=O)C3CCCCC3C2=O)C(=O)N1 (stereo unspecified)
inactive: [1] -0.2% | [2] 12.3% | [3] 18.9% | [4] 1.7% | [5] 8.5% | [6] -14.5%

O=CNC(Cc1cnc[nH]1)C(=O)O (stereo unspecified)
inactive: [1] -14.4% | [2] -16.9% | [3] -48.1% | [4] -68.2% | [5] -25.5% | [6] -30.2%

O=C(O)C(CCOc1ccccc1)(CCc1ccccc1)C(=O)O
inactive: [1] 4.1% | [2] -10.8% | [3] 5.7% | [4] -58.5% | [5] -8.1% | [6] -13.4%

O=C(/C=C/c1ccccc1)Nc1cc(Cl)ccc1Cl
inactive: [1] 4.75% | [2] 26.1% | [3] 22.6% | [4] -7.3% | [5] 31.8% | [6] 17.6%

O=c1/c(=c2\c(=O)c3cccc4cccc2c43)c2cccc3cccc1c32
inactive: [1] -10.2% | [2] 24.9% | [3] -0.4% | [4] -34% | [5] -9.05% | [6] -18.1%

O=C1CSC(c2ccccc2[N+](=O)[O-])N1c1ccc(-n2c(-c3ccccc3)nc3ccccc3c2=O)cc1 (stereo unspecified)
inactive: [1] -8.95% | [2] -10.1% | [3] -4.05% | [4] -16.1% | [5] 13.3% | [6] 7.6%

CNC1C(CO)OC(n2cnc3c(=O)[nH]cnc32)C1O (stereo unspecified)
inactive: [1] 12.2% | [2] -6.45% | [3] -11.4% | [4] -9.1% | [5] -9.2% | [6] 13.6%

CC(C)(C)c1ccc(SC(=O)Nc2cccc(Cl)c2Cl)cc1
inactive: [1] 8.35% | [2] 14.3% | [3] 18.1% | [4] 13.8% | [5] 24.4% | [6] 20.9%

O=C1Oc2ccccc2C(=O)C1=Ic1ccccc1
active: [3] 73.6%
inactive: [1] 31.3% | [2] 52.9% | [4] 51.3% | [5] 38% | [6] 56%

COc1ccc(C(=O)c2ccccc2)c(OC(=O)Nc2ccc(Cl)cc2)c1
inactive: [1] 14.8% | [2] -3.4% | [3] 14.9% | [4] 3.8% | [5] 12.6% | [6] 16.6%

Cc1nc2ccccc2nc1CCO
inactive: [1] -12.7% | [2] -0.15% | [3] -3.85% | [4] -24.2% | [5] -24.8% | [6] -8.8%

CC[CH2][Sn]([CH2]CC)([O]C(=O)c1cccnc1SC)[O][Sn]([CH2]CC)([CH2]CC)[O]C(=O)c1cccnc1SC
active: [1] 88.5% | [2] 90% | [3] 90.8% | [4] 88.9% | [5] 89.1% | [6] 82.1%

O=C(O)c1ccc(Nc2nc3ccccc3nc2C(=O)O)cc1
inactive: [1] -19.2% | [2] -26.8% | [3] -33.2% | [4] 7.05% | [5] -13.2% | [6] -0.9%

CCOC(=O)C1=C(C)Oc2cc3c(cc2C1c1ccc(OC)cc1)OCO3 (stereo unspecified)
inactive: [1] 3.9% | [2] 5.8% | [3] 23.5% | [4] -39.8% | [5] 31.4% | [6] 6.65%

C/C(CC(=O)Nc1ccc(C)c(C)c1)=N\NC(N)=O
inactive: [1] -31.9% | [2] -28.6% | [3] -0.7% | [4] -5.35% | [5] -22% | [6] -24.2%

Clc1ccccc1C=NCCN=Cc1ccccc1Cl
inactive: [1] -1.75% | [2] -14.8% | [3] -3.5% | [4] 0.5% | [5] 3.4% | [6] 1.15%

NC(CCCCO)C(=O)O (stereo unspecified)
inactive: [1] -6.8% | [2] -35.8% | [3] 4.1% | [4] 23.1% | [5] -29.1% | [6] -15%

CCOC(=O)N1C/C(=C\c2ccccc2)C(=O)/C(=C/c2ccccc2)C1
inactive: [1] -6.85% | [2] 0.6% | [3] -12.3% | [4] 19.6% | [5] 9.15%
active: [6] 72.2%

CC1(n2nc(-c3ccccc3)n(-c3ccccc3)c2=O)CSC1
inactive: [1] -8.4% | [2] -22.9% | [3] -31.1% | [4] -15.9% | [5] -15.8% | [6] -7.1%

Nc1cccc2sccc12
inactive: [1] 4.25% | [2] 5.15% | [3] -3.85% | [4] -4.1% | [5] 11.9% | [6] -3.35%

COC(=O)/C(=N\NC(N)=O)C(C(=O)C=C(C)C)C(=O)C(=O)Nc1ccc(Cl)c(Cl)c1 (stereo unspecified)
inactive: [1] -9% | [2] -40.6% | [3] -34.6% | [4] 12.2% | [5] -17% | [6] -27.6%

CC(=O)Nc1ccc(NC(=O)Nc2cccc(C(C)=O)c2)cc1
inactive: [1] 7.3% | [2] 27.2% | [3] 9.35% | [4] 0.3% | [5] 22.6% | [6] 28.6%

COC(=O)C1CSC(C)(C)N1 (stereo unspecified)
inactive: [1] 10.6% | [2] -8.55% | [3] -1.5% | [4] -0.95% | [5] -7.35% | [6] 4.35%
